Screening data (PubChem)
FLuc counter – inhibits or activates purified firefly luciferase, miR-21 counter-screen; Potency, µM (titrated, usually from 57.5 µM), for inactives: at the highest dose activity change, negative = inhibition, actives largely listed as inhibitors; actives 6.9% (n = 360,000); purified FLuc, Km substrates, luminescence inhibition; P08659;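 further: plate controls were vehicle for no effect and reference inhibitor for full effect; nearly all actives have a fitted effect of over 55% in size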
Target sequence (P08659 whole entry, looked up): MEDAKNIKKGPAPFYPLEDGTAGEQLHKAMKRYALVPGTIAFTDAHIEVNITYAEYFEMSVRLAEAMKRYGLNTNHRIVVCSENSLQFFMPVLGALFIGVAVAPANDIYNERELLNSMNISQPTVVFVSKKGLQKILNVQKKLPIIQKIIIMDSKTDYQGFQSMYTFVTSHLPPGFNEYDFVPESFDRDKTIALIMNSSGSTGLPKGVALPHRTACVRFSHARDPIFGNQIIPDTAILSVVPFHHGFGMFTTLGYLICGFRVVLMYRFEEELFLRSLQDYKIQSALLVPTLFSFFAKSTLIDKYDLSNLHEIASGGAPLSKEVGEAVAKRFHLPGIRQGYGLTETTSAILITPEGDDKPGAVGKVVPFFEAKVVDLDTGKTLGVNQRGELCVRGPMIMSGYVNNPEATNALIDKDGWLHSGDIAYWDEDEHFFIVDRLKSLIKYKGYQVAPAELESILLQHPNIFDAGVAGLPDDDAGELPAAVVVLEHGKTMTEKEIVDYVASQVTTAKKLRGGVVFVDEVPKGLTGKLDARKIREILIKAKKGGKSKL
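Purified P. pyralis luciferase, 10 nM final, with Km-level 10 uM D-luciferin and 10 uM ATP in 50 mM Tris acetate pH 7.5, 10 mM Mg acetate, 0.01% Tween-20, 0.05% BSA; 6-point qHTS titration about 60 µM downward; luminescence read.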
Rab9 promoter act – activators of Rab9 promoter; Huh7 Rab9 promoter-luciferase reporter, luminescence, 24 h; Potency, µM (series often up to 9.22 µM), for the others: at the highest dose activation, negative = inhibition, hits mostly activators; actives 2.8% (n = 320,000); AID 485297; further: % of control where 0% means no effect; nearly all actives have a fitted effect of over 60% in size
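Using Huh7 cells stably transfected with Rab9 promoter–luciferase, compounds were incubated 24 h at 37 °C, 5% CO2; luciferase luminescence was read 10 min after reagent addition.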
KinaseGlo FLuc – Kinase-Glo luciferase inhibition (counter-screen); Q27757; actives 0.28% (n = 200,000); Kinase-Glo luciferase, ATP luminescence, 8 min; AID 1379; Potency, µM (series often up to 38.3 µM), inactives show top-dose activity change, negative = inhibition, usual class: inhibitors; further: on the % scale 0 is the no-effect control and ±100 the full control effect; nearly all actives have a fitted effect of over 60% in size
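Compound is pinned into ATP-containing buffer (10 uM ATP, imidazole pH 7.2, 7 mM MgCl2). Kinase-Glo luciferase reagent is then added. Light output is recorded following an 8-min room-temperature incubation.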
ELG1 genotoxic – genotoxicity induction in ELG1-luciferase HEK293T cells. HEK293T ELG1-luciferase reporter, luminescence, 16 h. Potency, µM (doses to about 46 µM), inactives show at the highest dose activity change, positive = activation, hits mostly activators. actives 1.3% (n = 330,000). AID 504466; further: % of control where 0% means no effect; nearly all actives have a fitted effect of over 60% in size
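Genotoxic stress is detected as increased luminescence from luciferase-tagged ELG1 in HEK293T cells, measured with ONE-Glo after a 16 hr treatment at 37 °C.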
NPC1 prom act – activators of NPC1 promoter; Huh7 NPC1 promoter luciferase reporter, 24 h; Potency, µM (series often up to 9.22 µM), for inactives: at the highest dose activation, most hits filed as activators; actives 2.4% (n = 320,000); AID 485313; further: % of control where 0% means no effect; nearly all actives have a fitted effect of over 60% in size
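Cells: Huh7 expressing luciferase under the NPC1 promoter, 1500/well. Seeded 2 h, compound added, incubated 24 h at 37 °C. Luciferase reagent, 10 min ambient, then luminescence.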
SMN2 splice up – SMN2 splice variant enhancement; HEK293 SMN2-luciferase splicing reporter, luminescence, 30-36 h; Potency, µM (top dose mostly 46.1 µM), inactives show top-dose activity change, positive = activation, most hits filed as activators; actives 2.8% (n = 210,000); AID 1458; further: % of control where 0% means no effect; nearly all actives have a fitted effect of over 55% in size
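HEK293 cells carry an SMN2 […]–luciferase reporter in which exon 7 inclusion puts luciferase in frame. Cells were plated 10-12 h before compound addition, then incubated 30-36 h at 37C. ONE-Glo luminescence was read; sodium butyrate at 4.5 mM final served as control.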
* hit, by the source's call; ? = inconclusive; · = no result shown. Shown are actives, neighbours in structure and some others; about 7.4% of the full set was active somewhere. The call rests on the fitted dose curve; in most records, active means well fitted curve in the direction sought with a large enough effect; inconclusive means small, poorly fitted or top-dose-only effect, or another doubt; inactive means no such curve, though single readings can be large; an effect the other way counts as inactive or inconclusive. Potency means the concentration at half of the fitted maximal effect.

SMILES | FLuc counter | Rab9 promoter act | KinaseGlo FLuc | ELG1 genotoxic | NPC1 prom act | SMN2 splice up
COc1ccc(C(=O)Nc2nc(-c3cccs3)c(NC(C)=O)s2)cc1 | -3% | 24% | 6% | 16% | -2% | 0%
CCOc1ccccc1NC(=O)c1nnn(-c2ccc3c(c2)OCCO3)c1N | 17µM* | ? | · | -2% | -4% | ·
O=C(Nc1ccc(F)c(Cl)c1)c1cc(S(=O)(=O)N2CCc3ccccc3C2)ccc1F | -2% | · | · | · | · | ·
C[n+]1ccc(C(=O)N/N=C/c2ccco2)cc1 | -2% | -2% | -3% | 1% | -2% | 3%
N#C/C(=C\c1ccc([N+](=O)[O-])cc1)c1ccccn1 | ? | ? | -28% | ? | 1.6µM* | ·
COc1cccc(NC(=O)CN2C(=O)NC3(CCc4ccccc43)C2=O)c1 (configuration not stated) | 5% | 2% | · | -1% | 1% | ·
COC(=O)c1cccc(NC(=S)NCc2ccc(Cl)cc2)c1 | 5% | -2% | 1% | -3% | 1% | 17%
CC(=O)c1ccc(NC(=O)NNS(=O)(=O)c2ccc([N+](=O)[O-])cc2)cc1 | 4% | 11% | · | 1% | 0% | ·
Cc1cc(C)c2c(N)c(C(=O)N/N=C/c3cccs3)sc2n1 | ? | 1.6µM* | · | ? | 1.8µM* | ·
Nc1ccc(C(=O)Nc2ccc3nc(-c4ccncc4)[nH]c3c2)cc1 | 17µM* | 11% | -1% | -2% | 0% | ?
O=C(O)c1cccc(NC(=O)c2cccc(NC(=O)C3CCCO3)c2)c1 (configuration not stated) | 3µM* | 26% | 8% | 0% | 28% | 1%
COc1cccc(-c2noc(-c3cc4ccccc4oc3=O)n2)c1OC | 2.7µM* | · | · | · | · | ·
Cc1ccc(C(=O)NCC(=O)Nc2ccc(Cl)cc2)s1 | · | · | · | 1% | · | ·
COc1cc(C(=O)Nc2ccc(O)cc2C(=O)O)ccc1OC(C)=O | 12µM* | -5% | · | 2% | 2% | ·
CS(=O)(=O)n1nc(OC(=O)c2cccc3ccccc23)cc1N | 17µM* | 27% | -1% | 5% | 7% | 5%
CC12CCC(=O)N1C(C(=O)Nc1cc(Cl)ccc1N1CCCC1)CS2 (configuration not stated) | 2% | -3% | · | -7% | -3% | ·
COc1ccc(NC(=O)COC(=O)Cc2ccc(-c3ccccc3)cc2)c(OC)c1 | 13µM* | 1% | 0% | 1% | -6% | 4%
CC(C)C[C@H](NC(=O)[C@H](CCC(N)=O)NC(=O)[C@H](CCCCN)NC(=O)[C@H](CCC(N)=O)NC(=O)[C@@H](N)CCC(=O)O)C(=O)N[C@@H](CCC(N)=O)C(=O)O | · | · | · | · | · | 3%
Clc1ccc(-c2nnc3sc(-c4ccccn4)nn23)cc1 | -1% | 2% | -5% | 1% | -5% | -1%
CCC(=O)Nc1ccc2c(c1)OCCO2 | -1% | 0% | 3% | 1% | -5% | -2%
C(=N\Nc1ccccc1)/c1nc2ccccc2s1 | 1.5µM* | 0.79µM* | · | ? | 3.5µM* | ·
CC(=O)N1CCCC1c1nc2ccccc2n1Cc1ccccc1C (configuration not stated) | 3% | · | · | · | · | ·
CC(=O)N1CC=CC1(C)C(=O)NCC1CC1 (configuration not stated) | · | · | -6% | · | · | 11µM*
Cc1cc(=O)[nH]c2c1c(-c1ccccc1)nn2C | 2% | -6% | · | 5% | -3% | ·
CC(C)(C)c1ccc(C(=O)Nc2ncn[nH]2)cc1 | 9.5µM* | 2.5µM* | -17% | ? | 2.2µM* | 10µM*
SMILES | FLuc counter | Rab9 promoter act | KinaseGlo FLuc | ELG1 genotoxic | NPC1 prom act | SMN2 splice up
O=C(CC(Nc1ccc(Cl)cc1)C(=O)O)c1ccccc1 (configuration not stated) | 1.7µM* | 2.2µM* | -19% | 16µM* | 2.8µM* | 18µM*
Cc1cc(=O)n(-c2ccc3ccccc3n2)[nH]1 | ? | 0% | -6% | ? | 8% | 21%
O=C(c1cc(-c2ccc(F)cc2)on1)N1CCOCC1 | 6µM* | 1.6µM* | · | ? | 1.1µM* | ·
COc1ccc(N2CCN(C(=O)c3cc(-c4cccs4)nc4ccccc34)CC2)cc1 | ? | -1% | 4% | -14% | 1% | -11%
C=CCn1c(SCC(=O)Nc2ccc(F)cc2F)nnc1-c1cnccn1 | ? | 22% | · | ? | 28% | ·
CC(CC(=O)Nc1ccc2c(c1)OCCO2)c1ccccc1 (configuration not stated) | ? | ? | -3% | ? | ? | 11µM*
O=C(Nc1ccc(C(=O)NCCCN2CCN(c3ccc(F)cc3)CC2)cc1)C1=CSCCO1 | -1% | -3% | · | -5% | -2% | ·
C/C(=N/NC(=O)c1cnccn1)c1ccncc1 | -4% | 16% | -1% | 4% | 0% | 2%
C/C(=N\Nc1nc2ccccc2[nH]1)c1ccc2c(c1)OCCO2 | 6µM* | -5% | · | -4% | -38% | ·
CC(C)OC(=O)CC(=O)CSc1nc2c(cc1C#N)CCCC2 | 13µM* | · | -1% | · | · | 2%
CC(NC(=O)COC(=O)c1ccc(N(C)C)cc1)c1ccccc1 (configuration not stated) | -8% | -5% | 1% | -7% | -3% | 11%
C/C(=N\NC(=O)c1cccc(Br)c1)c1cccc(NC(=O)c2ccc(C)o2)c1 | 17µM* | 2% | -1% | -2% | 0% | -1%
Cc1ccc(C)c(N2CCN(C(=O)C(C)n3nc(C)c4sc5ccccc5c4c3=O)CC2)c1 (configuration not stated) | 15µM* | · | · | · | · | ·
COc1ccccc1CNS(=O)(=O)c1ccc2[nH]c3c(c2c1)CCCCC3 | -10% | · | · | · | · | ·
O=c1c2ccccc2c(C=Nc2ccccc2O)c(O)n1-c1nccs1 | -3% | -4% | · | -7% | 2% | ·
N/C(=N\OC(=O)c1ccccc1)c1ccn[nH]1 | 6.7µM* | 3.5µM* | · | 10µM* | 2.2µM* | ·
Cc1ccc(-c2cc(C(=O)NCC(c3ccccc3)N(C)C)c3ccccc3n2)o1 (configuration not stated) | · | · | · | 2% | · | ·
COc1cc2ccccc2cc1C(=O)NC1CCCCC1 | 12µM* | ? | · | 13% | 27% | ·
O=C(O)CC1S/C(=N/N=C/C=C/c2ccccc2)NC1=O (configuration not stated) | 19µM* | 0% | -6% | 3% | -2% | -6%
CC1CCN(c2ccc(NC(=O)c3ccc([N+](=O)[O-])o3)cc2)CC1 | 1.1µM* | 2µM* | · | 3.7µM* | ? | ·
Cc1ccccc1NC(=O)c1c(C)oc2ccc(O)c(CN(C)Cc3ccccc3)c12 | -18% | · | · | · | · | -18%
COc1ccc(CNC(=O)c2n[nH]c3ccccc23)cc1OC | -1% | 2% | 1% | 0% | -1% | -3%
O=C(CN1CCCC1)Nc1cccc(Cl)c1Cl | 4% | 3% | · | 2% | -4% | ·
Cc1ccc2[nH]cc(CCNC(=O)Nc3ccccc3)c2c1 | 0% | -3% | -2% | -3% | 1% | -36%
Cc1ccc(NC(=O)Cc2nc(COC(=O)Cc3cccc(C(F)(F)F)c3)cs2)cc1 | -14% | 13% | · | 2% | 16% | ·
